Results on seven compounds are retold here after PubChem BioAssay.

The source made the active and inactive calls.

Experiment [1] is described as follows: E. coli DRC41 culture turbidity changes, primary screen, E. coli filamentation inducer project, strain DRC41, OD650, 48 h (AID 1152).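 Further: E. coli MC1000 strain DRC41 lacking acrAB efflux pump and sulA.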 As to conditions: E. coli DRC41 (acrAB sulA), higher = more signal, called active from +8 up or from −8 down.
Experiment [2] can be described thus: small-molecule binders of probe aLefty1, primary screen, biochemical, small-molecule microarray, 635/667 nm fluorescence (AID 1153).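 Further: score merges spot fluorescence with signal-to-noise ratio from the scanned slide images.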 As to conditions: higher = more signal.
The nature of experiment [3]: PSAC antagonists in infected red cells, primary screen, cell-based, P. falciparum Indochina, OD700, 1 h (AID 1154). Conditions: P. falciparum Indochina infected RBC osmotic lysis, higher = more signal, called active from +8 up or from −8 down.
Experiment [4] is described as follows: PSAC antagonists in infected red cells, primary screen, cell-based, P. falciparum Indochina, OD700, 2 h (AID 1155).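 Further: lysis reports solute entry through the parasite surface anion channel PSAC; channel blockers reduce lysis of infected cells.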 As to conditions: P. falciparum Indochina infected erythrocytes, osmotic lysis OD700; higher = more signal, called active from +8 up or from −8 down.
A short description of experiment [5]: osmotic lysis modulators in infected erythrocytes, primary screen, PSAC antagonist project, cell-based, P. falciparum Indochina, OD700, 3 h (AID 1156). Conditions: higher = more signal, called active from +8 up or from −8 down.
The nature of experiment [6]: PSAC antagonists in infected red cells, primary screen, cell-based, P. falciparum Indochina, OD700, 18 h (AID 1157). As to conditions: P. falciparum Indochina infected erythrocytes, osmotic lysis OD700, 18 h; higher = more signal, called active from +8 up or from −8 down.
A short description of experiment [7]: modulators of S6 phosphorylation in cells, primary screen, cell-based, A549, cytoblot, luminescence, serum-stimulated (AID 1158).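 Further: serum-stimulated A549 lung adenocarcinoma cells; signal is phosphorylated S6 detected by cytoblot immunostaining with HRP secondary.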 As to conditions: A549 phospho-S6 cytoblot, 5 h, higher = more signal.
Experiment [8] has as its target NADPH oxidase 2 (Homo sapiens) (UniProt P04839). Kind of experiment: NOX2-dependent H2O2 signal modulators, primary screen, NOX inhibitor project, cell-based, HEK293-NOX2, PMA-stimulated, Amplex Red fluorescence (AID 1159). Further: test concentration not given here. As to conditions: 45 min, higher = more signal, called active from +8 up or from −8 down.
The target in experiment [9] is NADPH oxidase 4 (Homo sapiens) (UniProt Q9NPH5). Kind of experiment: NOX4-dependent H2O2 signal modulators, primary screen, NOX inhibitor project, cell-based, HEK293-NOX4, tetracycline-induced, Amplex Red fluorescence (AID 1160). As to conditions: 45 min, higher = more signal, called active from +8 up or from −8 down.
Sequence of NADPH oxidase 4 (Homo sapiens) (Q9NPH5 whole entry, looked up): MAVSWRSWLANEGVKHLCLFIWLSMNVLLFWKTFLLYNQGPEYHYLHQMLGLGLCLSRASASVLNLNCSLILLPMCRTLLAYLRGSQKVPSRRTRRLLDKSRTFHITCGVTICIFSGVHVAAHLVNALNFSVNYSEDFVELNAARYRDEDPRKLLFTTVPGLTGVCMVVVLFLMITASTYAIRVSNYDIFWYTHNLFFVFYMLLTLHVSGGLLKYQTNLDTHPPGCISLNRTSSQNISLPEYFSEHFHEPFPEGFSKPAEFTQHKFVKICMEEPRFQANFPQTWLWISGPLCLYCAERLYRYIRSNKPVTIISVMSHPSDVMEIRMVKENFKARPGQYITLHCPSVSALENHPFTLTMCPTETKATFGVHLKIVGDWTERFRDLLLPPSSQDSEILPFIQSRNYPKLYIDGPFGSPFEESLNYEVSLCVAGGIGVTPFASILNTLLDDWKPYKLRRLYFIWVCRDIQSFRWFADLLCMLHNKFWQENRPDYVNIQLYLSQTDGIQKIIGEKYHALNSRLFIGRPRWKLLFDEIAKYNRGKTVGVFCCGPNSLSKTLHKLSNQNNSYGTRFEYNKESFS
Experiment [10] has as its target NADPH oxidase 5 (Homo sapiens) (UniProt Q96PH1). Kind of experiment: NOX5-dependent H2O2 signal modulators, primary screen, NOX inhibitor project, cell-based, HEK293-NOX5, Amplex Red fluorescence (AID 1161). As to conditions: HEK293-NOX5, ionomycin, 45 min, higher = more signal.
The nature of experiment [11]: A549 cell viability effects, profiling panel, calcein-AM fluorescence, 48 h, basal (AID 1162). Further: test concentration not given here. Conditions: higher = more signal.
The nature of experiment [12]: adipocyte viability effects, profiling panel, cell-based, 3T3-L1 adipocytes, calcein-AM fluorescence, 48 h, basal (AID 1163). Further: test concentration not given here. Conditions: 3T3-L1 adipocytes viability, higher = more signal.
Experiment [13] is described as follows: HepG2 cell viability effects, profiling panel, calcein-AM fluorescence, 48 h, basal (AID 1164). Further: test concentration not given here. Conditions: higher = more signal.
The nature of experiment [14]: MM1S cell viability effects, profiling panel, calcein-AM fluorescence, 48 h, basal (AID 1165).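 Further: viability of MM1S multiple myeloma cells under basal unstimulated conditions; test concentration not given here.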 Conditions: higher = more signal.
The nature of experiment [15]: basal RPMI8226 viability, no added stimulus, profiling panel, cell-based, calcein-AM fluorescence, 48 h, PK04 Diversity Set (AID 1166).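 Further: cells grown under basal conditions without added stimulus; test concentration not given here.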 As to conditions: RPMI8226 myeloma viability, higher = more signal.
Experiment [16] in a line: basal HepG2 mitochondrial membrane potential changes, profiling panel, cell-based, JC-1 fluorescence, 24 h, 100 nL compound (AID 1167). Further: test concentration not given here. Conditions: higher = more signal.
Experiment [17] in a line: basal 3T3-L1 adipocyte mitochondrial potential changes, profiling panel, cell-based, JC-1 fluorescence, 3T3-L1 adipocytes, 24 h, 100 nL compound (AID 1168). Further: test concentration not given here. As to conditions: JC-1 mitochondrial fluorescence, higher = more signal, called active from +8 up or from −8 down.
Experiment [18] can be described thus: basal RPMI8226 mitochondrial membrane potential changes, profiling panel, cell-based, JC-1 fluorescence, 24 h, 100 nL compound (AID 1169). Further: test concentration not given here. As to conditions: RPMI8226 myeloma, JC-1 mitochondrial potential fluorescence, higher = more signal.
Experiment [19] can be described thus: basal MM1S mitochondrial membrane potential changes, profiling panel, cell-based, JC-1 fluorescence, 24 h, 100 nL compound (AID 1170). Further: test concentration not given here. Conditions: higher = more signal.
The nature of experiment [20]: A549 lung cancer cell viability effects, profiling panel, resazurin fluorescence, 24 h, PK04 Diversity Set (AID 1171). Further: test concentration not given here. As to conditions: higher = more signal, called active from +8 up or from −8 down.

Sequence of NADPH oxidase 5 (Homo sapiens) (Q96PH1 whole entry, looked up): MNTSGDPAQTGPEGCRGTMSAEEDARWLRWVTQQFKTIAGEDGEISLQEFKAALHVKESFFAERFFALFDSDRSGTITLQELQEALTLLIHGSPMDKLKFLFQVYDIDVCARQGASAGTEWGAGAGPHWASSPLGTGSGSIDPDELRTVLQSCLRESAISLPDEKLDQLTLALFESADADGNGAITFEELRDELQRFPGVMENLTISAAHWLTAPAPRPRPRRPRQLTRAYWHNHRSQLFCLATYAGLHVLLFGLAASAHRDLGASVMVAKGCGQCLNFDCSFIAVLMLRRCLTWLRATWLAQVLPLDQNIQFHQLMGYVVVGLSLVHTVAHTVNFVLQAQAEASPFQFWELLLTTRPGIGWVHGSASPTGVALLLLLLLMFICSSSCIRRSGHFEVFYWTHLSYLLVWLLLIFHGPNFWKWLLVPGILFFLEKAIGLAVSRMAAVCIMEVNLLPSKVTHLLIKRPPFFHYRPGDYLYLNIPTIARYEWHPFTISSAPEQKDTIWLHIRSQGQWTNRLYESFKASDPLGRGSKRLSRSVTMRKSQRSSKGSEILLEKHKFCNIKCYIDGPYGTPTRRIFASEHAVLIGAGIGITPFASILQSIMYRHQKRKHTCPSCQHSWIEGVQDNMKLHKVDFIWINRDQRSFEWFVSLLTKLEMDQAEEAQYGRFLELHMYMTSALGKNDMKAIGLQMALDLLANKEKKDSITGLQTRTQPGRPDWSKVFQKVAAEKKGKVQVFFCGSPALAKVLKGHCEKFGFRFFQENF
Sequence of NADPH oxidase 2 (Homo sapiens) (P04839 whole entry, looked up): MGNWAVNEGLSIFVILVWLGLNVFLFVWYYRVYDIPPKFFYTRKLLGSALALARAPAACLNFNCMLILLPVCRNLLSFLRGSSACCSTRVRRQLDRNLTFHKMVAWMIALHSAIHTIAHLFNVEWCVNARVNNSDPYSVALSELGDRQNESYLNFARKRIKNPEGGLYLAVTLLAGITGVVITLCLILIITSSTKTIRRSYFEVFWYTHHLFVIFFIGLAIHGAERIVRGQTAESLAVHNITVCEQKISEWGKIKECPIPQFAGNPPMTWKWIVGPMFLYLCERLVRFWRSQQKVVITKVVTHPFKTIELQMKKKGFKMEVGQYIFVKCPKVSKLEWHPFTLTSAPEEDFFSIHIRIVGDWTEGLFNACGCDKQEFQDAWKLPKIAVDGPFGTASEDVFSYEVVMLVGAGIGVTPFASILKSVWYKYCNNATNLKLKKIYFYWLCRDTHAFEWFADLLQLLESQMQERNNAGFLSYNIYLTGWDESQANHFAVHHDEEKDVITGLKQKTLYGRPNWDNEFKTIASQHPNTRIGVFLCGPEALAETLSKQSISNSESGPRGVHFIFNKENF

In the case of `Cc1cc(C)c(C(O)C2C=CC3C(=O)NC(=O)C3N2Nc2ccccn2)c(C)c1` (stereo not given), the z-score in experiment [1] was -1.14 (inactive); in [3] it was 1.02 (inactive); in experiment [4], 0.742 (inactive); in experiment [5], -0.0209 (inactive); in experiment [6], 1.07 (inactive); in experiment [7], -1.25. Moreover, the z-score was -1.49 (inactive) in experiment [8]; -1.33 (inactive) in experiment [9]; -2.12 in [10]; -0.948 in experiment [11]; -0.397 in experiment [12]; 0.359 in experiment [13]. Further, the z-score in [14] is 0.22; in experiment [15] it was 0.066; in experiment [16] it was -0.767; in experiment [17], -0.363 (inactive); in experiment [18], -0.188; in experiment [19], -0.0615. Further, the z-score in [20] was -0.875 (inactive). In addition, the composite z-score in experiment [2] turned out to be 0.469.
For `COCCCNC(=O)[C@@]1(C)c2ccccc2C(=O)N(Cc2ccccc2)[C@H]1c1ccc(CO)cc1`, the z-score in [1] was -0.0509 (inactive); in experiment [3], 2.68 (inactive); in [4] it was 0.179 (inactive); in experiment [5], 2.67 (inactive); in experiment [6], -0.487 (inactive); in experiment [7], 2.82. Besides, the z-score is -1.63 (inactive) in [8]; -2.44 (inactive) in experiment [9]; -2.66 in experiment [10]; 0.587 in experiment [11]; 0.928 in experiment [12]; -0.0853 in [13]. Moreover, the z-score was -0.174 in [14]; -2.12 in experiment [15]; 0.548 in experiment [16]; -1.39 (inactive) in experiment [17]; -0.648 in experiment [18]; -0.514 in experiment [19]. In experiment [20], the z-score was 0.22 (inactive). Moreover, in experiment [2], the composite z-score was found to be 0.114.
For the compound `Cc1ccc(S[C@]2(C(=O)NCc3ccccc3)CC(=O)N(Cc3cc(C(F)(F)F)cc(C(F)(F)F)c3)[C@@H]2c2ccc(CO)cc2)cc1`, the z-score was -0.957 (inactive) in experiment [1]; 2.21 (inactive) in [3]; 0.818 (inactive) in experiment [4]; 0.677 (inactive) in experiment [5]; 0.352 (inactive) in experiment [6]; -0.466 in [7]. Moreover, the z-score in [8] is 0.314 (inactive); in experiment [9] it was 0.546 (inactive); in [10], 0.832; in experiment [11] it was -0.549; in experiment [12], 0.774; in experiment [13] it was 0.224. Further, the z-score in [14] is -0.125; in experiment [15], -1.17; in experiment [16], -0.271; in [17], -0.525 (inactive); in experiment [18], 1.13; in [19], -0.476. Besides, the z-score in experiment [20] is 0.7 (inactive). In [2], this compound returned a composite z-score of -0.109.
For the compound `CCCNC(=O)[C@@]1(C)c2ccccc2C(=O)N(Cc2ccc(OC(F)(F)F)cc2)[C@H]1c1ccc(CO)cc1`, the z-score was 0.707 (inactive) in [1]; 7.17 (inactive) in experiment [3]; 0.699 (inactive) in [4]; 2.41 (inactive) in [5]; 0.208 (inactive) in experiment [6]; 0.0696 in experiment [7]. The z-score is -1.07 (inactive) in [8]; 0.332 (inactive) in experiment [9]; 0.423 in experiment [10]; 0.951 in experiment [11]; -0.105 in experiment [12]; 1.28 in experiment [13]. For the same compound, the z-score in [14] was 0.328; in experiment [15], -0.0542; in [16] it was 3.34; in experiment [17], 0.45 (inactive); in experiment [18] it was -0.244; in [19], -0.949. The z-score in experiment [20] was -0.658 (inactive). In addition, the composite z-score in [2] came out at 0.15.
In the case of `C=C[C@H](C)[C@H](O)c1ccc(OCCO)cc1`, the z-score in experiment [1] was 1.05 (inactive); in [3], 1.09 (inactive); in experiment [4], 0.521 (inactive); in experiment [5] it was 1.62 (inactive); in experiment [6] it was 0.402 (inactive); in experiment [7], 0.156. The z-score in experiment [8] was 0.218 (inactive); in experiment [9] it was -0.187 (inactive); in [10] it was -0.112; in [11], -0.001; in experiment [12], 0.557; in experiment [13], -0.548. Besides, the z-score in [14] was 1.17; in experiment [15] it was -0.484; in experiment [16], 0.221; in [17], -0.721 (inactive); in experiment [18], -0.238; in [19], -0.339. The z-score in experiment [20] was -0.276 (inactive). The compound also returned a composite z-score in [2] of -0.553.
On to `CC(C)C(CO)N1C(=O)[C@@H]2[C@H]3C(=O)OCC=C[C@H]3OC23C=CCN(c2ccc4ccccc4c2)C(=O)[C@@H]13` (stereo not given in full), for which the z-score in [1] was -0.165 (inactive); in [3], 0.244 (inactive); in experiment [4] it was 0.884 (inactive); in [5], 0.686 (inactive); in experiment [6], 0.6 (inactive); in [7], -0.575. Further, the z-score in experiment [8] is 0.902 (inactive); in experiment [9], 0.357 (inactive); in experiment [10], 1.74; in experiment [11], -0.339; in experiment [12], 0.126; in [13] it was 0.21. Also, the z-score is 0.88 in experiment [14]; -1.02 in experiment [15]; -0.124 in experiment [16]; 0.106 (inactive) in experiment [17]; -0.651 in experiment [18]; 1.1 in experiment [19]. The z-score in [20] is 0.156 (inactive). The compound further had a composite z-score in experiment [2] of -0.147.
For `C=CCC(OC(C)=O)[C@@H]1[C@@H](N(Cc2ccc(-c3ccccc3)cc2)C(=O)c2ccc(C)cc2)c2cc(OCCCO)ccc2N1C(=O)c1ccc2ccccc2n1` (stereo not given in full), the z-score is 2.95 (inactive) in experiment [1]; 0.225 (inactive) in experiment [3]; -0.883 (inactive) in experiment [4]; -1.19 (inactive) in experiment [5]; -1.06 (inactive) in [6]; 1.56 in [7]. The z-score in experiment [8] is -0.0121 (inactive); in experiment [9], 0.729 (inactive); in experiment [10] it was 1.92; in experiment [11], 3.36; in experiment [12] it was 0.389; in experiment [13] it was 1.85. Also, the z-score in [14] was -0.68; in experiment [15], 1.28; in experiment [16], 3.31; in experiment [17], 0.285 (inactive); in [18], 0.0312; in experiment [19], 1.96. Moreover, in [20], the z-score is 1.87 (inactive). The compound also displayed a composite z-score in experiment [2] of 0.175.
